FLuc inh – blocks purified firefly luciferase enzyme activity; P08659; purified P. pyralis luciferase, luminescence, biochemical; Potency, µM (highest dose often 115 µM), most hits filed as inhibitors; 76,000 compounds, 2.5% hits; AID 1347043; note: nearly all actives have a fitted effect of over 65% in size
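Luminescence read by CCD imager after adding enzyme (10nM final) to wells holding compound, titrated in qHTS. Substrates 10uM each D-luciferin and ATP; buffer 50mM Tris acetate pH 7.5, 10mM Mg acetate, Tween-20, BSA.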
HEK293 tox – HEK 293 cell cytotoxicity; AID 1345083; Potency, µM (top dose mostly 115 µM), hits mostly inhibitors; 94,000 compounds, 6.6% hits; HEK 293 viability, ATP luminescence (CellTiter-Glo), 48-72 h; note: nearly all actives have a fitted effect of over 60% in size
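HEK 293 cells seeded at 250 cells/well were exposed to compound for 48 or 72 hr at 37 degree Celsius. Viability taken as ATP content by CellTiter-Glo luminescence.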
hNpr1 antagonist – human Npr1 receptor antagonism. HEK293 hNpr1 GloSensor cGMP, ANP-stimulated luminescence. Potency, µM (titrated, usually from 46.3 µM), hits mostly inhibitors. 76,000 compounds, 1.6% hits. AID 1347048; calls by dose curve; note: nearly all actives have a fitted effect of over 60% in size
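Compound pre-incubated 30 min at room temperature on GloSensor-loaded HEK293 cells stably carrying hNpr1 and the pGS-40F cGMP biosensor. Stimulation uses hNppA at 0.1 nM final; luminescence is taken at baseline and 20 min post-agonist.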
3T3 cytotox – cytotoxic compounds in NIH 3T3 cells | NIH 3T3 viability, CellTiter-Glo ATP luminescence, 48-72 h | Potency, µM (doses to about 96.7 µM), most hits filed as inhibitors | 94,000 compounds, 4.3% hits; note: nearly all actives have a fitted effect of over 55% in size
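Cells were seeded at 400 per well, treated with pin-transferred compound, and kept 48 or 72 hr at 37 °C before CellTiter-Glo addition and luminescence imaging of cellular ATP.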
GPT2 inh – GPT2 alanine aminotransferase inhibition. Recombinant GPT2, coupled pyruvate oxidase/HRP Amplex Red fluorescence. Potency, µM (top dose mostly 57.7 µM), actives largely listed as inhibitors. 100,000 compounds, 0.25% hits; note: nearly all actives have a fitted effect of over 60% in size
Target sequence (Q8TD30 whole entry, looked up): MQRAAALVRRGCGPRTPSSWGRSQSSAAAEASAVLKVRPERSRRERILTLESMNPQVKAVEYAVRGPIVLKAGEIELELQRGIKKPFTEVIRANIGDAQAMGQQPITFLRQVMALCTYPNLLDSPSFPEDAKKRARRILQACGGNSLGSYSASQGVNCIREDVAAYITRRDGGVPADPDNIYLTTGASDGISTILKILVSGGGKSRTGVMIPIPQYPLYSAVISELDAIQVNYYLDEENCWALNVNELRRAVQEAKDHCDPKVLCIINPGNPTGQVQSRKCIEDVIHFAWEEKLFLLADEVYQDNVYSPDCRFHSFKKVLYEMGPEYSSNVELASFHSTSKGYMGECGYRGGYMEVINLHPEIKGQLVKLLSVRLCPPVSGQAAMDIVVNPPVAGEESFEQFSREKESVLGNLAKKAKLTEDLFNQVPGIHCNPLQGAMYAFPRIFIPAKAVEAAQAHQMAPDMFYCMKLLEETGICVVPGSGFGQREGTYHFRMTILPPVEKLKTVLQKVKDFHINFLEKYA
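Inhibition is scored from Amplex Red fluorescence generated when pyruvate oxidase and HRP act on pyruvate released by GPT2. Reactions contain 10ng/uL enzyme, 250uM a-KG and 2mM L-alanine and run 30 min at room temperature.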
Numbers stand for hits; n = inactive; u = inconclusive; x = no result given. Sampled rows, rich in hits. Any-hit rate of the full collection: about 10%. Unless noted, calls come from the whole dose curve; as a rule, active = well fitted curve in the direction sought with a large enough effect; inconclusive = small, poorly fitted or top-dose-only effect, or another doubt; inactive = no such curve, though single readings can be large; an effect the other way counts as inactive or inconclusive.

SMILES	FLuc inh	HEK293 tox	hNpr1 antagonist	3T3 cytotox	GPT2 inh
O=c1c2nc(-c3cccc(O)c3)ccc2ncn1-c1ccccc1	71µM	u	n	8.9µM	n
COc1cc(OC)cc(N2C(=O)[C@@H]3C[C@@H](NC(=O)c4ccc(SC)cc4OC)CCN3C2=O)c1	n	n	n	n	n
CCOc1cc(=O)n2c(c1C(=O)Nc1ccccc1Cl)CCCC2	n	u	n	u	n
CC1=C[C@@H](CN(C)CCO)[C@H](C(C)C)C[C@H]1Cc1nnc(-c2ccc(N(C)C)cc2)o1	n	63µM	n	40µM	n
CC(C)c1cc(C(=O)N2CCn3nc(C(=O)Nc4ccccc4)cc3C2)n[nH]1	u	u	12.6µM	u	n
CN1C[C@H](NCc2ccc(F)cc2)CCC[C@@H](C(=O)N(C)Cc2cccnc2)CC1=O	n	u	n	n	n
CCc1cccc(NC(=O)C2CCN(C(=O)c3nnn4c3COC(c3ccc(C)cc3)C4)CC2)c1 (centres undefined)	35.5µM	10µM	n	22.4µM	n
C[S+](=O)([O-])N1CCN(CCCn2nc3n(c2=O)CCCC3)CC1	x	n	x	n	x
Cc1ccccc1-c1nc(Cn2ccnc2C(C)C)c(C)o1	n	28.2µM	u	u	n
S=C(NC1CCCCC1)N[C@H]1CO[C@H]2[C@@H]1OC[C@@H]2n1nnnc1Oc1cccc(N2CCOCC2)c1	n	u	u	u	n
CCc1noc(CN(CC)C(=O)c2ccccc2NCc2sccc2C)n1	n	u	n	u	n
c1ccc(CN2CCC[C@H]2c2nc(-c3ccc(N4CCOCC4)nc3)no2)cc1	n	89µM	n	n	n
CN(C)C(=O)C1CCCN(Cc2cccc(-c3cccs3)c2)C1 (centres undefined)	x	100µM	x	u	n
O=C(NCc1cccc(Cl)c1)c1cn2cc(-c3ccc(C(F)(F)F)cc3)sc2n1	x	45µM	x	22µM	n
O=C(NC1CCN(C(=O)c2ccc(-c3cccs3)cc2)CC1)c1ccccc1Cl	x	u	x	u	n
CN1Cc2ncnc(NCCc3ccccc3)c2CN(C2CCC2)C1=O	n	63.1µM	n	u	n
O=C(NCc1ccc(F)cc1)C1CCCCN1Cc1ccc(-c2ccsc2)cc1 (centres undefined)	x	39.8µM	x	u	u
Cc1ccc2c(n1)N(C)[C@H](CO)CCN(Cc1ccc(C(C)C)cc1)C2	n	63.1µM	n	u	n
Cn1cc(-c2cccc(C(F)(F)F)c2)c2nc(CNc3ccccc3)cn2c1=O	n	50µM	n	25µM	u
COc1ccc(CCNC(=O)C2CCCCN2Cc2ccc(-c3cccs3)cc2)cc1 (centres undefined)	x	u	x	u	n
O=C(NCCn1ccn2nc(-c3ccc(F)cc3)cc2c1=O)c1ccsc1	n	u	n	n	n
Cc1ccccc1Nc1cc2c(nc1-c1ccccc1)nc(C(=O)NCCN(C)C)n2C	n	40µM	n	32µM	u
CCC1Oc2ccc(NC(=O)Nc3cccc(OC)c3)cc2CN(Cc2ccc3c(c2)OCO3)C1=O (centres undefined)	n	32µM	n	u	n
COc1ccc(CCNC(=O)c2cc3n(n2)CC(c2ccc4c(c2)OCO4)OC3)cc1OC (centres undefined)	n	u	u	u	n
COc1ccc(Cn2c(=O)c(C(=O)Nc3cccc(Cl)c3)nc3cccnc32)cc1	x	n	x	n	n
SMILES	FLuc inh	HEK293 tox	hNpr1 antagonist	3T3 cytotox	GPT2 inh
O=C1Nc2ccc(-c3ccc4c(c3)OCO4)cc2C(=O)N2CCN(C(=O)c3cccs3)C[C@@H]12	n	32µM	n	35µM	n
CC(CCc1ccccc1)NC(=O)CN1C(=O)NC(c2ccc(Cl)cc2)C2=C1COC2=O (centres undefined)	n	39.8µM	n	u	n
CCN(CC)CCNC(=O)c1ccc2c(c1)n(Cc1cccc(F)c1)c(=O)c1ccnn12	n	31.6µM	n	31.6µM	n
COc1ccc(-c2cn3c(n2)CO[C@@H](CNC2CCC2)C3)cc1	56.2µM	n	n	n	n
O=C(c1cc2n(n1)CC(c1ccc(Cl)cc1)OC2)N1CCN(c2ccccc2Cl)CC1 (centres undefined)	n	28µM	n	u	n
O[C@@H]1C[C@@H](c2nc(-c3ccc(OC(F)(F)F)cc3)no2)N(C2CCOCC2)C1	40µM	u	n	u	u
CCN1c2cc(C(=O)Nc3ccc(C(=O)OC)cc3)ccc2C(=O)N2CCCCCC21 (centres undefined)	n	45µM	n	u	n
Cc1nn(-c2ccccn2)c(C)c1[C@@H]1C=C[C@@H](NC(=O)c2cccs2)C1	u	u	n	u	n
COc1cccc(CN2CCCCCCNC(=O)CC2c2ccccc2)c1 (centres undefined)	n	u	n	u	n
CC(=O)NC1(C)CCN(Cc2ccc(-c3ccc(Oc4ccccc4)cc3)cc2)C1 (centres undefined)	22µM	u	18µM	13µM	n
O=C(c1cc2ccccc2[nH]1)N1CCC2(C1)NC(=O)N(Cc1ccc(Cl)cc1)C2=O (centres undefined)	u	35µM	n	u	n
COc1ccc(CCNC(=O)c2cc3n(n2)CC(c2ccc(Cl)cc2)OC3)cc1OC (centres undefined)	n	45µM	u	u	n
COc1ccc(CN2CCn3c(nn(-c4ccc(C(F)(F)F)cc4)c3=O)C2)cc1	x	n	x	n	n
CC(C)CNC(=O)N1CCC(Cc2noc(C3CCOCC3)n2)C1 (centres undefined)	x	n	x	n	n
COc1ccc(Nc2cc3c(cn2)CN(Cc2ccncc2)CCN3)cc1OC	n	u	n	u	n
COc1cccc(-c2ccc(C(=O)N3CCC(C(=O)N4CCCCC4)CC3)cc2)c1	x	u	x	u	n
Cc1cccc(OCC(=O)N2CCC(n3cc(-c4nc(C5CC5)no4)nn3)C2)c1 (centres undefined)	n	n	n	n	n
COc1ccc(Nc2ccnc(N3CCCC(C(=O)NCc4ccc(F)cc4)C3)n2)cc1 (centres undefined)	x	u	x	28.2µM	n
O=C(NCCc1ccc(Cl)cc1)c1ccc2nnc(-c3ccc(Cl)cc3Cl)n2c1	x	u	x	u	n
Cn1cc(CNC(=O)C2CCN(c3nc(-c4ccccc4)nc4c3CCC4)CC2)cn1	n	n	n	n	n
COCC(=O)N1CCC(C(=O)N2CCC(N3Cc4ccccc4C3=O)CC2)CC1	x	n	x	n	n
COc1ccc(-c2nc(-c3c(C)noc3C)cc3cc(CN(C)C)oc23)cn1	n	u	n	50µM	n
CCN1CCN(Cc2cc(C)cc(CN(C)Cc3ncc(C)[nH]3)c2C)CC1	39.8µM	u	n	n	n
O=C(Cc1ccc(F)cc1)N1CCCC(C(=O)N2CCC(N3CCOCC3=O)CC2)C1 (centres undefined)	x	n	x	n	n
CC1OC(=O)C[C@@H]2C(C(=O)O)=CO[C@@H](O[C@H]3O[C@H](CO)[C@@H](O)[C@H](O)[C@H]3O)[C@H]12 (some centres undefined)	x	x	x	x	n
COc1cccc(-c2ccnc(-c3nnc(C)n3CCN3CCOCC3)c2)c1	n	u	n	n	u
COc1ccccc1-c1nnc2ccc(C(=O)N3CCOCC3)cn12	x	n	x	n	n

Screens deposited in PubChem BioAssay by National Center for Advancing Translational Sciences (NCATS).
